Assay results as given in PubChem BioAssay AID1159580 (chemical genetic matrix, 2015).
Several values for one entry are separate records, joined by “and”; a condition that tells them apart may be missing. Equal entries are not always repeated. Hit rate of the full screen: of about 5,500 compounds, about 2,000 (36%) were called active. Another 18% or so got no clear call; they are omitted. Cut-off read from the data, not from the text of the source: active = normalized growth mostly below about 0.91 (no sharp cut-off); inconclusive = no clear call, values can overlap the other calls; inactive = mostly above about 0.92. The list shows a part of the results.

Experiment: chemical genetic growth profiling, strain panel (AID 1159580);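 note: tested at 20 µM; growth read once vehicle control cultures reached saturation at 30 °C; 1 = growth at the plate median or of vehicle wells; lower values mean less growth of the strain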
Settings: growth OD

Measured: normalized growth

Cn1cnc2c1c(=O)[nH]c(=O)n2C
inactive: S. cerevisiae deletion strains, locus YJR075W, strain HOC1, hits give low values 1.03 | S. cerevisiae deletion strains, locus YKL009W, strain mrt4, hits give low values 0.989 | S. cerevisiae deletion strains, locus YKL068W, hits give low values 1.01 | S. cerevisiae deletion strains, locus YKL085W, strain MDH1 (second series), hits give low values 1.01 | S. cerevisiae deletion strains, locus YKL085W, strain MDH1, hits give low values 1.01 | S. cerevisiae deletion strains, locus YKL160W, strain elf1, hits give low values 0.995 | S. cerevisiae deletion strains, locus YKL190W, strain CNB1, hits give low values 1.01 | S. cerevisiae deletion strains, locus YKR001C, strain vps1, hits give low values 1 | S. cerevisiae deletion strains, locus YKR026C, strain gcn3, hits give low values 0.961 | S. cerevisiae deletion strains, locus YKR091W, strain srl3, hits give low values 0.964 | S. cerevisiae deletion strains, locus YLL001W, strain dnm1, hits give low values 0.994 | S. cerevisiae deletion strains, locus YLL026W, hits give low values 0.996 | S. cerevisiae deletion strains, locus YLL041C, strain sdh2, hits give low values 1.01 | S. cerevisiae deletion strains, locus YLR027C, strain aat2, hits give low values 0.987 | S. cerevisiae deletion strains, locus YLR039C, strain RIC1, hits give low values 1.02 | S. cerevisiae deletion strains, locus YLR058C, strain SHM2, hits give low values 1.01 | S. cerevisiae deletion strains, locus YLR102C, strain apc9, hits give low values 1.01 | S. cerevisiae deletion strains, locus YLR113W, strain HOG1, hits give low values 0.973 | S. cerevisiae deletion strains, locus YLR221C, strain rsa3, hits give low values 0.976 | S. cerevisiae deletion strains, locus YLR258W, strain gsy2, hits give low values 1 | S. cerevisiae deletion strains, locus YLR262C, strain YPT6 (second series), hits give low values 0.978 | S. cerevisiae deletion strains, locus YLR262C, strain YPT6, hits give low values 1.04 | S. cerevisiae deletion strains, locus YLR268W, strain sec22, hits give low values 1.04 | S. cerevisiae deletion strains, locus YLR320W, strain mms22, hits give low values 1 | S. cerevisiae deletion strains, locus YLR330W, strain CHS5, hits give low values 1.01 | S. cerevisiae deletion strains, locus YLR342W, strain FKS1 (second series), hits give low values 1.01 | S. cerevisiae deletion strains, locus YLR342W, strain FKS1, hits give low values 0.978 | S. cerevisiae deletion strains, locus YLR357W, strain rsc2, hits give low values 1 | S. cerevisiae deletion strains, locus YLR370C, strain arc18, hits give low values 0.97 | S. cerevisiae deletion strains, locus YLR371W, strain rom2, hits give low values 1.03 | S. cerevisiae deletion strains, locus YLR384C, strain iki3, hits give low values 0.994 | S. cerevisiae deletion strains, locus YLR418C, strain cdc73, hits give low values 0.99 | S. cerevisiae deletion strains, locus YML016C, strain PPZ1, hits give low values 1.01 | S. cerevisiae deletion strains, locus YML032C, strain rad52, hits give low values 1.03 | S. cerevisiae deletion strains, locus YML120C, strain ndi1, hits give low values 0.959 | S. cerevisiae deletion strains, locus YML124C, strain tub3, hits give low values 1.01 | S. cerevisiae deletion strains, locus YMR058W, strain fet3, hits give low values 0.97 | S. cerevisiae deletion strains, locus YMR078C, strain ctf18, hits give low values 1.01 | S. cerevisiae deletion strains, locus YMR125W, strain sto1, hits give low values 0.978 | S. cerevisiae deletion strains, locus YMR129W, hits give low values 0.979 | S. cerevisiae deletion strains, locus YMR205C, strain PFK2, hits give low values 0.979 | S. cerevisiae deletion strains, locus YMR223W, strain ubp8, hits give low values 1 | S. cerevisiae deletion strains, locus YMR231W, strain pep5, hits give low values 1 | S. cerevisiae deletion strains, locus YMR263W, strain SAP30, hits give low values 1.01 and 0.995 | S. cerevisiae deletion strains, locus YMR307W, strain GAS1, hits give low values 0.981 and 0.999 | S. cerevisiae deletion strains, locus YNL067W, strain RPL9B, hits give low values 1.02 | S. cerevisiae deletion strains, locus YNL071W, strain lat1, hits give low values 0.983 | S. cerevisiae deletion strains, locus YNL128W, strain TEP1, hits give low values 1.02 and 1.01 | S. cerevisiae deletion strains, locus YNL153C, strain GIM3, hits give low values 1.01 | S. cerevisiae deletion strains, locus YNL175C, strain NOP13, hits give low values 0.995 | S. cerevisiae deletion strains, locus YNL183C, strain NPR1, hits give low values 0.948 | S. cerevisiae deletion strains, locus YNL197C, strain WHI3, hits give low values 1.02 | S. cerevisiae deletion strains, locus YNL209W, strain ssb2, hits give low values 0.986 | S. cerevisiae deletion strains, locus YNL224C, strain SQS1, hits give low values 1.01 | S. cerevisiae deletion strains, locus YNL233W, strain BNI4, hits give low values 1.01 | S. cerevisiae deletion strains, locus YNL248C, strain rpa49, hits give low values 0.978 | S. cerevisiae deletion strains, locus YNL250W, strain rad50, hits give low values 1.02 | S. cerevisiae deletion strains, locus YNL271C, strain bni1, hits give low values 1.01 | S. cerevisiae deletion strains, locus YNL298W, strain CLA4, hits give low values 1 | S. cerevisiae deletion strains, locus YNL307C, strain MCK1, hits give low values 1 | S. cerevisiae deletion strains, locus YNL322C, strain KRE1 (second series), hits give low values 0.953 | S. cerevisiae deletion strains, locus YNL322C, strain KRE1, hits give low values 1.01 and 1.02 | S. cerevisiae deletion strains, locus YNR049C, strain mso1, hits give low values 0.993 | S. cerevisiae deletion strains, locus YNR052C, strain pop2, hits give low values 1.01 | S. cerevisiae deletion strains, locus YOL006C, strain TOP1, hits give low values 1.06 | S. cerevisiae deletion strains, locus YOL012C, strain htz1 0.781 | S. cerevisiae deletion strains, locus YOL147C, strain pex11, hits give low values 1.01 | S. cerevisiae deletion strains, locus YOR001W, strain rrp6, hits give low values 0.986 | S. cerevisiae deletion strains, locus YOR061W, strain CKA2, hits give low values 1.01 | S. cerevisiae deletion strains, locus YOR069W, strain VPS5, hits give low values 1.01 | S. cerevisiae deletion strains, locus YOR070C, strain gyp1, hits give low values 1 | S. cerevisiae deletion strains, locus YOR080W, strain dia2, hits give low values 0.972 | S. cerevisiae deletion strains, locus YOR083W, strain WHI5 (second series), hits give low values 1 | S. cerevisiae deletion strains, locus YOR083W, strain WHI5, hits give low values 0.979 | S. cerevisiae deletion strains, locus YOR106W, strain vam3, hits give low values 0.977 | S. cerevisiae deletion strains, locus YOR136W, strain idh2, hits give low values 1.01 | S. cerevisiae deletion strains, locus YOR144C, strain elg1, hits give low values 1.01 | S. cerevisiae deletion strains, locus YOR184W, strain ser1, hits give low values 1.01 | S. cerevisiae deletion strains, locus YOR231W, strain MKK1, hits give low values 0.976 | S. cerevisiae deletion strains, locus YOR265W, strain rbl2, hits give low values 0.997 | S. cerevisiae deletion strains, locus YOR270C, strain vph1, hits give low values 0.986 | S. cerevisiae deletion strains, locus YOR290C, strain snf2, hits give low values 0.994 | S. cerevisiae deletion strains, locus YOR316C, strain cot1, hits give low values 1.01 | S. cerevisiae deletion strains, locus YPL051W, strain arl3, hits give low values 1 | S. cerevisiae deletion strains, locus YPL055C, strain LGE1, hits give low values 1.01 and 1.03 | S. cerevisiae deletion strains, locus YPL078C, strain atp4, hits give low values 0.979 | S. cerevisiae deletion strains, locus YPL106C, strain sse1, hits give low values 0.954 | S. cerevisiae deletion strains, locus YPL240C, strain hsp82, hits give low values 0.989 | S. cerevisiae deletion strains, locus YPL241C, strain CIN2, hits give low values 1.01 | S. cerevisiae deletion strains, locus YPL256C, strain CLN2, hits give low values 0.932 | S. cerevisiae deletion strains, locus YPR119W, strain clb2, hits give low values 1.02 | S. cerevisiae deletion strains, locus YPR141C, strain kar3, hits give low values 1.01 | S. cerevisiae deletion strains, locus YPR163C, strain tif3, hits give low values 1.01 | S. cerevisiae deletion strains, locus YPR167C, strain met16, hits give low values 1.01 | S. cerevisiae deletion strains, strain wtn01, hits give low values 1.01 | S. cerevisiae strains, strain wild type, hits give low values 1.01
